Screening data from PubChem BioAssay.
Hits are enriched below; roughly 3.2% of the tested compounds scored in any of these assays.
PNC assembly inh – inhibitors of perinucleolar compartment assembly; activity change (PNC), negative = inhibition, % at 10 µM; AID 2417; PC3M PTB-GFP, PNC prevalence imaging, 16 h; active compounds read low; 3.1% of 140,000 active;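 active means readout at or below -70, meaning at least 70% loss of cells showing the perinucleolar compartment, a nuclear body marking cancer cells; inconclusive means readout between -30 and a set limit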;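 further: plate controls were DMSO wells for no effect and camptothecin positive control wells for full effect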
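Read-out is percentage of cells bearing a perinucleolar compartment, from automated 20x imaging of fixed, Hoechst-stained PC3M PTB-GFP cells. Cells were seeded 4 h, then exposed 16 h to compound (23 nl of library stock) in duplicate plates.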
12-hLO inh – inhibitors of human 12-lipoxygenase (ALOX12). P18054. purified 12-hLO, xylenol orange hydroperoxide absorbance. Potency, µM (titrated, usually from 57.1 µM), for the others: at the highest dose activity change, negative = inhibition, usual class: inhibitors. 0.12% of 150,000 active. AID 1452; further: potency means the concentration at half of the fitted maximal effect; nearly all actives have a fitted effect of over 55% in size
Target sequence (P18054 whole entry, looked up): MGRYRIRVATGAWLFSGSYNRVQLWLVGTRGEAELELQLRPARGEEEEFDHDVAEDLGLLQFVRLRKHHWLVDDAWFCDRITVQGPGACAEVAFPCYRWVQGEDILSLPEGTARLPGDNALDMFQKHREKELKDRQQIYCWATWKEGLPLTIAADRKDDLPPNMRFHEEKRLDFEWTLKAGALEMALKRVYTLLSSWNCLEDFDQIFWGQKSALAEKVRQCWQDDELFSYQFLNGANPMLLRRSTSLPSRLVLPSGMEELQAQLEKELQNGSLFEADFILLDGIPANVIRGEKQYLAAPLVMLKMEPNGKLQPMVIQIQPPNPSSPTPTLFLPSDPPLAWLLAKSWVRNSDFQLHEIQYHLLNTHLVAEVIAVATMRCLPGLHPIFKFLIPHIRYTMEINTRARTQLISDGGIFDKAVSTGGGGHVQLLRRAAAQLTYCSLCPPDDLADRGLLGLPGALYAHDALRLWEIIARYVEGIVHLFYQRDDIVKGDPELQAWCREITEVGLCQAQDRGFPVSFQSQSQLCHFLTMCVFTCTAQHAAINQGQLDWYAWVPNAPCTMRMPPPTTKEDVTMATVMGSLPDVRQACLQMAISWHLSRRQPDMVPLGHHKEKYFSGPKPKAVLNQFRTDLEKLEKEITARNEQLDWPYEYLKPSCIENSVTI
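Xylenol orange chromogenic assay: hydroperoxide from 12hLO oxidises Fe(II), giving red-shifted Fe(III)-XO absorbance. Conditions: 150 nM enzyme, 40 uM arachidonic acid, 25 mM Hepes pH 7.0, 0.01% Triton X-100, 30 min, room temperature.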
15-hLO-2 inh – 15-hLO-2 (ALOX15B) enzyme inhibition; Potency, µM (doses to about 57.1 µM), for the others: at the highest dose activity change, negative = inhibition, actives largely listed as inhibitors; AID 881; 0.56% of 110,000 active; O15296; purified 15hLO-2, xylenol orange hydroperoxide absorbance; further: potency means the concentration at half of the fitted maximal effect; nearly all actives have a fitted effect of over 60% in size
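Screening format was qHTS against 50 nM purified 15hLO-2 in Hepes pH 7.5 with detergent. Activity follows hydroperoxide formation from 45 uM arachidonic acid, measured as 573:405 nm absorbance ratio of the ferric-xylenol orange complex.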
* marks the source's active call; other numbers are inactive results; u = inconclusive; x = not tested or not shown; [ ] = dose if it differs, or a comment. Unless noted, the call rests on the fitted dose curve; in most records, active means well fitted curve in the direction sought with a large enough effect; inconclusive means small, poorly fitted or top-dose-only effect, or another doubt; inactive means no such curve, though single readings can be large; an effect the other way counts as inactive or inconclusive. Unless noted, on the % scale 0 is the no-effect control and ±100 the full control effect.

SMILES	PNC assembly inh	12-hLO inh	15-hLO-2 inh
CCC(=O)N1CCc2cc(S(=O)(=O)NCCCN3CCN(Cc4ccccc4)CC3)ccc21	31.6	-0.3%	16.8%
O=C(NCc1cccnc1)c1cccc2c1C(=O)N(C1CCCCC1)C2	-100.0*	-0.1%	x
O=C(NCCCc1ccccc1)c1cccs1	u	2.6%	-5.4%
COc1ccc(-c2cc(C(F)(F)F)nc(SCC(=O)NCc3cccs3)n2)cc1OC	11.5	0.9%	x
c1ccc(CCc2nc(-c3ccccc3)no2)cc1	-18.6	0.5%	0.7%
CCN(c1cccc(C)c1)S(=O)(=O)c1ccc2[nH]c(=O)c(=O)[nH]c2c1	-103.2*	0.8%	-1.9%
CCOC(=O)c1ccc(COc2nc3ccccc3nc2-c2ccccc2NC(C)=O)o1	-115.5*	-3.1%	5.1%[2.29 µM]
CCn1c(SCC(=O)c2ccccc2)nnc1-c1cccs1	63.8	2.7%	-4.6%
CC(C)(C)OC(=O)N1CCC[C@H]1c1nnc(SCc2ccc(Cl)cc2Cl)o1	33.8	-14.8%	0.7%
O=C(CCC(NC(=O)OCc1ccccc1)C(=O)OCc1ccccc1)NCC(=O)OCc1ccccc1 (stereo unspecified)	-2.8	3.3%	x
O=C(Cc1coc2ccc3ccccc3c12)Nc1nccs1	-107.4*	-2.5%	5.9%
CCCCN1C(=O)CCC(C(=O)O)C1c1ccccc1 (stereo unspecified)	-102.0*	6.6%	x
CCCCNS(=O)(=O)c1ccc2nc(SCC(=O)Nc3cccc(F)c3)[nH]c2c1	-98.3*	-2.6%	x
N#CC1=C2SCC(O)(c3ccccc3)N2C(=O)CC1c1cccs1 (stereo unspecified)	-88.6*	-18.6%	-13.9%
COc1ccc(CC2CCOC2=O)cc1 (stereo unspecified)	-126.5*	-4.0%	4.5%
O=C(Nc1cccc(Cl)c1)N(CCCN1CCOCC1)Cc1ccccc1F	40.2	-3.0%	5.4%
COCCN1Cc2cccc(C(=O)Nc3c(C)cc(C)cc3C)c2C1=O	u	-6.2%	2.7%
CC(=O)Oc1ccccc1C(=O)O	x	-3.6%	-6.9%
CCC1CCc2c(sc(NC(=O)C3c4ccccc4Oc4ccccc43)c2C(N)=O)C1 (stereo unspecified)	-94.9*	-4.4%	x
O=C(Nc1ccccc1)Nc1ccc(F)c([N+](=O)[O-])c1	2.1	0.4%	x
COc1ccnc(CSC(N)=Nc2ccccc2OC)c1	-81.2*	-0.7%	x
C=CCSCC=C	x	-0.8%	5.1%
Cc1ccc(Oc2ccc(-c3nnc(-c4ccccc4)o3)cc2[N+](=O)[O-])cc1C	u	1.7%	x
OC(C#CCN1CCCCC1)c1ccccc1 (stereo unspecified)	10.4	-0.7%	3.0%
Cc1cccc(C)c1OCc1n[nH]c(=S)o1	52.8	0.5%	x
SMILES	PNC assembly inh	12-hLO inh	15-hLO-2 inh
Cc1[nH][nH]c(=O)c1C(c1ccc(-c2ccc(Cl)cc2Cl)o1)c1c(C)[nH][nH]c1=O	13.3	-13.3%	4.8%
Cc1ccc(C2CC(=O)N3CN(c4ccc(Br)cc4)CSC3=C2C#N)o1 (stereo unspecified)	-18.8	u	u
COCCCNCCOCCOc1ccccc1-c1ccccc1	-16.9	-1.0%	x
COc1ccc(OC)c(S(=O)(=O)N2CCC(C(=O)NCCc3ccccc3)CC2)c1	-23.3	-3.5%	-1.5%
CN(C)C(=O)c1ccc(-c2ccc3ncnc(NCc4cccs4)c3c2)cc1	x	x	10.0%
O=C(N1CCOCC1)C1(c2ccccc2)CCCCC1	-105.1*	-1.7%	-0.4%
Cn1c(NC(=O)/C=C/c2ccco2)cc(=O)n(C)c1=O	-121.5*	-8.1%	x
O=C(Cn1c(-c2ccccc2)noc1=O)Nc1ccc(N2CCCCCC2)cc1	16.1	-8.1%	-13.3%
CCOC(=O)C1(C)/C(=N/Nc2cccc(Cl)c2)C(=O)C(=O)N1c1ccccc1 (stereo unspecified)	21.1	3.16µM*	-21.2%
CCOc1ccccc1C1CC(c2ccc(Br)cc2)Nc2nc(N)nn21 (stereo unspecified)	-114.1*	-10.7%	x
Cc1noc(C)c1-c1cc(N(C)C)ncn1	x	0.8%	-7.8%
CCn1c(SCC(=O)Nc2ccc(C(=O)OC)cc2)nnc1-c1cccs1	u	-4.1%	-0.1%[2.29 µM]
N/C(Cc1ccc(Cl)cc1)=N\OC(=O)C1CCCCC1	51.4	-0.7%	x
COc1ccc(CCN2C(=O)c3[nH]nc(-c4ccccc4O)c3C2c2ccccc2)cc1OC (stereo unspecified)	13.6	-16.6%	-7.1%
COc1ccc(C2CC(c3ccc(F)cc3)Nc3nc(N)nn32)cc1 (stereo unspecified)	39.5	0.2%	x
COc1ccc(NC(=O)C(c2ccc(OC)cc2)N(C)C(=O)c2cnccn2)cc1 (stereo unspecified)	28.4	-9.0%	-4.3%
OCC1OC(O)C(O)C(O)C1O (stereo unspecified)	x	-0.1%[0.00818 µM]	-5.0%[0.0915 µM]
Cc1ccc(Cl)cc1N1CCN(C(=O)C2CCN(c3nnc(-n4cccc4)s3)CC2)CC1	u	-2.5%	-3.5%
CCC(C)NC(=O)C1CCCN1S(=O)(=O)c1ccc(Cl)cc1 (stereo unspecified)	-118.9*	-1.4%	x
N#CC1=C2SCN(Cc3ccco3)CN2C(=O)CC1c1c(F)cccc1Cl (stereo unspecified)	18.0	-7.5%	u
Cc1cc(NC(=O)C(=O)NCCN2CCN(C(=O)c3cccs3)CC2)ccc1Br	-100.0*	3.7%	x
CCCCCCNc1nc(-c2ccc(OC)cc2)c(CCC(=O)O)s1	0.5	-6.8%	x
CCN1CC2([N+](=O)[O-])CC=C(OC)C([N+](=O)[O-])(C1)C2 (stereo unspecified)	1.8	-3.3%	x
C=C1CC[C@H](O)C/C1=C/C=C1\CCC[C@]2(C)[C@@H]([C@H](C)CC[C@@H](O)C(C)(C)O)CC[C@@H]12	x	0.4%	x
O=C(OC(c1ccccc1)c1nccc2ccccc12)c1cc([N+](=O)[O-])cc([N+](=O)[O-])c1 (stereo unspecified)	u	3.4%	x
SMILES	PNC assembly inh	12-hLO inh	15-hLO-2 inh
CCOC(=O)N1CCN(C(=O)c2cc3c(=O)[nH]c4ccccc4c3s2)CC1	-118.9*	-7.2%	x
CC(C)Oc1ccc(C(=O)NCc2ccco2)cc1	51.5	2.1%	-5.2%
COc1ccc(NS(=O)(=O)c2cc(NC(=O)c3cccc(OCc4c(C)noc4C)c3)ccc2OC)cc1	-4.2	-3.0%	x
CN1CCCC(n2nc(Cc3ccc(Cl)cc3)c3ccccc3c2=O)CC1 (stereo unspecified)	x	4.0%	33.0%
COc1ccc(C2C(C(=O)Nc3cccnc3)=C(C)Nc3nc(-c4cccs4)nn32)cc1OC (stereo unspecified)	-108.4*	-4.8%	2.0%
CN(CCO)c1nc(N)c2c(N)nc3c(c2c1C#N)CC(=O)N3C1CCCC1	45.4	-5.2%	x
Cc1cc(C)c(C(CC(=O)c2cccs2)C(C#N)C#N)c(C)c1 (stereo unspecified)	u	-3.5%	x
Cc1ccc(S(=O)(=O)/N=C2\CN(C)C(=O)N2C)cc1	-113.4*	1.5%	x
